The nature of test [1]: Cell Viability - LYMP2-007 (AID 979).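 Also: cells exposed to compound for 24 h before reading; nearly all actives have a fitted effect of over 60% in size.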 Also: potency is read from the fitted curve at half-maximal effect. The procedure, abridged:
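Human lymphoblastoid LYMP2-007 cells (2500/well) preincubated 5 h at 37 C, then treated 24 h at 37 C in complete medium. Viability by CellTiter-Glo ATP luminescence after 30 min at room temperature; AC50 from Hill fits.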

Test [2] can be described thus: Cell Viability - LYMP2-010 (AID 981). Also: nearly all actives have a fitted effect of over 55% in size. Also: potency is read from the fitted curve at half-maximal effect. The procedure, abridged: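 Human lymphoblastoid LYMP2-010 cells (2500/well) treated 24 h at 37 C in complete medium; viability read as intracellular ATP by CellTiter-Glo luminescence. AC50 from Hill fits of concentration-response data; tetraoctylammonium bromide positive control.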
Test [3] can be described thus: Cell Viability - LYMP2-012 (AID 982).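 Also: cellular ATP by luciferase luminescence where a drop means cytotoxicity; cells exposed to compound for one day before reading; nearly all actives have a fitted effect of over 55% in size.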 Also: potency is read from the fitted curve at half-maximal effect.
A short description of test [4]: Cell Viability - LYMP2-014 (AID 983). Also: nearly all actives have a fitted effect of over 50% in size. Also: potency is read from the fitted curve at half-maximal effect. The procedure, abridged:
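LYMP2-014 human lymphoblastoid cells, 2500/well, treated 24 h at 37 C in complete medium; viability by CellTiter-Glo ATP luminescence after 30 min at room temperature. AC50 from Hill fits of qHTS concentration-response; tetraoctylammonium bromide positive control.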

Test [5] can be described thus: Cell Viability - LYMP2-016 (AID 984). Also: nearly all actives have a fitted effect of over 55% in size. Also: potency is read from the fitted curve at half-maximal effect. The procedure, abridged: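 Cytotoxicity was scored by luminescent ATP content (CellTiter-Glo) after 24 h compound exposure at 37 C of a human lymphoblastoid line at 2500 cells/well. Concentration-response data were fitted to the Hill equation for AC50.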
Test [6] is described as follows: Cell Viability - LYMP2-018 (AID 985).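 Also: compound exposure lasted 24 hr at 37 °C; nearly all actives have a fitted effect of over 50% in size.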 Also: potency is read from the fitted curve at half-maximal effect. The procedure, abridged:
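Human lymphoblastoid LYMP2-018 cells, 2500/well, settled 5 hr at 37 C then exposed to compound 24 hr at 37 C; intracellular ATP measured by CellTiter-Glo luminescence. AC50 from Hill-equation concentration-response fits.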

The nature of test [7]: Cell Viability - LYMP2-020 (AID 986). Also: nearly all actives have a fitted effect of over 55% in size. Also: potency is read from the fitted curve at half-maximal effect. The procedure, abridged: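 Human lymphoblastoid LYMP2-020 cells (2500/well) preincubated 5 h at 37 C, then treated 24 h at 37 C. Viability measured as intracellular ATP by CellTiter-Glo luminescence after 30 min at room temperature; AC50 from Hill fits.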
Test [8] can be described thus: Cell Viability - LYMP2-022 (AID 987). Also: nearly all actives have a fitted effect of over 55% in size. Also: potency is read from the fitted curve at half-maximal effect. The essentials:
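LYMP2-022 lymphoblastoid cells (2500/well, complete medium) were treated with compounds for 24 hours at 37 C; intracellular ATP was then read by CellTiter-Glo luminescence after 30 min at room temperature. AC50 values were derived from Hill-equation fits.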

Test [9] in a line: Cell Viability - LYMP2-024 (AID 988). Also: nearly all actives have a fitted effect of over 60% in size. Also: potency is read from the fitted curve at half-maximal effect. The essentials: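 Human lymphoblastoid LYMP2-024 cells (2500/well) rested 5 hr, then treated with compound for 24 hr at 37 C in complete medium. Viability was measured as intracellular ATP by CellTiter-Glo luminescence. AC50 values came from Hill-equation fits.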
Test [10] is described as follows: Cell Viability - LYMP2-026 (AID 989). Also: nearly all actives have a fitted effect of over 50% in size. Also: potency is read from the fitted curve at half-maximal effect. The essentials: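 Human lymphoblastoid LYMP2-026 cells, 2500/well, exposed to compound 24 h at 37 C in complete medium. Viability as intracellular ATP by CellTiter-Glo luminescence; AC50 from Hill fits of qHTS concentration-response.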
The nature of test [11]: Cell Viability - LYMP1-002 - Assay at 24 hr (AID 993). Also: potency is read from the fitted curve at half-maximal effect. The essentials:
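Human lymphoblastoid LYMP1-002 cells (2500/well) treated 24 h at 37 °C; viability as intracellular ATP by CellTiter-Glo luminescence. Tetraoctylammonium bromide as positive control; AC50 from Hill-equation fits of qHTS concentration-response.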

A short description of test [12]: Cell Viability - LYMP2-006 (AID 978). Also: % is scaled to controls: 0 for no effect and ±100 for the full control effect; nearly all actives have a fitted effect of over 60% in size. The procedure, abridged: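 Potency values are Hill-fit AC50s for decreases in intracellular ATP (CellTiter-Glo luminescence). LYMP2-006 lymphoblastoid cells, 2500 per well, were exposed to compound in complete culture medium for 24 hr at 37 C.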
Test [13] is described as follows: Cell Viability - LYMP2-008 (AID 980). Also: % is scaled to controls: 0 for no effect and ±100 for the full control effect; nearly all actives have a fitted effect of over 60% in size. The procedure, abridged: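 LYMP2-008 lymphoblastoid cells (2500/well) plated 5 h, then treated 24 h at 37 C in complete medium. Viability read as intracellular ATP by CellTiter-Glo luminescence after 30 min at room temperature; AC50 from Hill fits.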
The nature of test [14]: qHTS Assay for Lipid Storage Modulators (AID 1519; calls by dose curve; as to activity change, negative = inhibition: % is scaled to controls: 0 for no effect and ±100 for the full control effect). The following applies: Drosophila S3 cells, BODIPY lipid droplet/cell ratio, laser cytometry, cells loaded with oleic acid. The essentials:
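Cells seeded at 5,000 per well were treated with compounds over a concentration series and loaded with oleic acid (400 uM, as added). Lipid droplet fluorescence (488 nm excitation, 500-530 nm channel) was read by laser-scanning cytometry and normalized to 20 uM Triacsin C.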
A general note: qHTS replaces the single test concentration by a dilution series.

Test [15] deals with Alpha-galactosidase A (Homo sapiens) (UniProt P06280). Kind of test: Counterscreen for Glucocerebrosidase Inhibitors: qHTS Assay for Human alpha-Galactosidase at pH 4.5 (AID 992). Also: 0% is about no effect. The procedure, abridged: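 Concentration-response curves (0.7 nM to 77 uM final) were modeled with the Hill equation to give AC50. Reactions: 2 nM enzyme, 80 uM fluorogenic alpha-galactoside, pH 4.5 citric acid buffer, 20 min, room temperature.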
Alpha-galactosidase A (Homo sapiens), sequence (P06280 whole entry, looked up): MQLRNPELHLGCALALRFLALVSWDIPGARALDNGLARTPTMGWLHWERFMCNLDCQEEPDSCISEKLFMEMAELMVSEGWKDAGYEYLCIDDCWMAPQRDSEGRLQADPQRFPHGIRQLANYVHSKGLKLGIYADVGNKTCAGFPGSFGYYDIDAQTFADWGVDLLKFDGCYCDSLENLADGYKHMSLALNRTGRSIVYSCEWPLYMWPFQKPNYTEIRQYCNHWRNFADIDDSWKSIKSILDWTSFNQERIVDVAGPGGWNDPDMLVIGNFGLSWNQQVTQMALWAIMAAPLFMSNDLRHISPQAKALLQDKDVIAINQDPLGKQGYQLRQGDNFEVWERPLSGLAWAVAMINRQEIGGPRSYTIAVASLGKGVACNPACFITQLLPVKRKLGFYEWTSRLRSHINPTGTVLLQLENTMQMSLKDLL
A general note: The purpose of a counterscreen is to sort out artefacts and off-target activity.

Test [16] concerns the target alpha-glucosidase (Oryza sativa, rice) (UniProt Q653V4). The experiment in a line: Counterscreen for Glucocerebrosidase Inhibitors: qHTS Assay for Rice alpha-Glucosidase at pH 5.0 (AID 997).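 Also: 0% = full activity with enzyme and -100% = basal without enzyme.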 The procedure, abridged:
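Rice alpha-glucosidase (4 nM final) with 400 uM 4-methylumbelliferyl-alpha-D-glucopyranoside in citrate buffer pH 5.0, 20 min at room temperature, stopped at pH 10; fluorescence 365/440 nm, compounds 0.7 nM–77 uM, AC50 from Hill fits.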

For test [17], the target named is DNA repair nuclease/redox regulator APEX1 (Homo sapiens) (UniProt P27695). The experiment in a line: qHTS Validation Assay for Inhibitors of the Human Apurinic/apyrimidinic Endonuclease 1 (APE1) (AID 1705;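 also: TAMRA fluorescence gain over two minutes as APE1 cuts a quenched THF abasic duplex; % is scaled to controls: 0 for no effect and ±100 for the full control effect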). The essentials: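 Activity read as rising fluorescence (598 nm emission, 525 nm excitation) from incision of a TAMRA/BHQ-2 duplex carrying a THF abasic site (50 nM). Compound and enzyme sat 15 min at RT before substrate start; signal change between first and third 60-s reads.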
DNA repair nuclease/redox regulator APEX1 (Homo sapiens), sequence (P27695 whole entry, looked up): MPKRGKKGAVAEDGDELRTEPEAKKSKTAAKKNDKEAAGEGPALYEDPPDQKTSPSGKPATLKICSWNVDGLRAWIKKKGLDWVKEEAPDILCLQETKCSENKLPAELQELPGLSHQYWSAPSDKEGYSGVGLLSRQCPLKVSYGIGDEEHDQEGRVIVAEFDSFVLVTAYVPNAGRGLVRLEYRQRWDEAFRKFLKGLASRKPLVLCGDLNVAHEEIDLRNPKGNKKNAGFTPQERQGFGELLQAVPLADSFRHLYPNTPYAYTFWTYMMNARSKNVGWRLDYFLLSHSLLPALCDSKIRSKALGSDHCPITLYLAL

Test [18] is described as follows: Counterscreen for APE1 Inhibitors: Fluorescent Dye Displacement Validation Assay (AID 1707).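 Also: plate controls were ThO with dsDNA and no compound for no effect and ThO without dsDNA for full effect.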 The essentials:
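Assay buffer: Tris-HCl pH7.5 with 50mM NaCl, 2 mM MgCl2, 0.01% Tween-20. Dye 250 nM, duplex 50 nM final. Readout: decrease in ThO endpoint fluorescence, 480 nm excitation, 540 nm emission.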

Test [19] has as its target Endonuclease 4 (Escherichia coli (strain K12)) (UniProt P0A6C1). Kind of test: Counterscreen for APE1 Inhibitors: qHTS Validation Assay for Inhibitors of Endonuclease IV (AID 1708). Also: % is scaled to controls: 0 for no effect and ±100 for the full control effect. The procedure, abridged: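 qHTS concentration-response format; LOPAC1280 tested under APE1-screen conditions. 2 nM enzyme, 15 min compound preincubation at RT, then 50 nM TAMRA/BHQ-2 abasic substrate; kinetic fluorescence read, three reads at 60 s intervals.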

The mark [20] stands for this setting: measured here: cell count channel max response.
[21] abbreviates: measured here: lipid channel max response.

Structures are written as SMILES. Several values for one entry are separate records, joined by “and”; a condition that tells them apart may be missing. Identical values can stand only once. Inconclusive results are not listed. Activity calls are given as the source filed them. Unless noted, calls follow the shape of the dose curve; as a rule, active = well fitted curve in the direction sought with a large enough effect; inconclusive = small, poorly fitted or top-dose-only effect, or another doubt; inactive = no such curve, though single readings can be large; an effect the other way counts as inactive or inconclusive. Numbered stars: 1 amine (or outer) side, 2 acyl side, 3 side chain; on linkers, the order of the positions; unused ones are H or OH. Bridge positions count the residues as written; N and C are the ends. Square brackets hold non-standard residues; d marks the D form. Peptide text beside a SMILES is read from it. I, II: the chains in the order shown. Actinocin(9to1) = Cc1c2oc3c(C)ccc(C(=O)[*:1])c3nc-2c(C(=O)[*:2])c(N)c1=O; NMeV = CN[C@H](C(=O)O)C(C)C; Sar = CNCC(=O)O

In the case of `COc1cccc2c1C(=O)c1c(O)c3c(c(O)c1C2=O)C[C@@](O)(C(=O)CO)C[C@@H]3O[C@H]1C[C@H](N)[C@H](O)[C@H](C)O1`, the Potency is 1000 nM (active) in [1]; 251 nM (active) in test [2]; 199 nM (active) in test [3]; 316 nM (active) in [4]; 251 nM (active) in test [5]; 158 nM (active) in [6]. Moreover, the Potency in test [7] was 316 nM (active); in test [8], 251 nM (active); in [9] it was 199 nM (active); in test [10], 501 nM (active); in test [11], 1000 nM (active).
Regarding `COC1=CC(=O)C[C@@H](C)[C@]12Oc1c(Cl)c(OC)cc(OC)c1C2=O`, the Potency result in test [12], in test [1], in [13], in [2], in [3] and in test [4] was “inactive” throughout. The Potency result in test [5], in test [6], in [7], in test [8], in test [9] and in test [10] was “inactive” each time. For the same compound, the Potency result in test [11] was “inactive”. In test [14] (at 57.5 µM (top of the series)), the activity change, negative = inhibition was 14.1% (inactive). Further, the figures for the max response in test [14] (setting [20]) and in test [14] (setting [21]) were 4.54% and 22.2%, respectively.
With `CN(C)/N=N/c1nc[nH]c1C(N)=O`, the Potency result in [12], in test [1], in test [13], in test [2], in test [3] and in test [4] was “inactive” in each case. Moreover, the Potency entry in test [5], in [6], in test [7], in [8], in test [9] and in [10] was “inactive” in each case. Further, the Potency result in test [11] was “inactive”. Further, the activity change, negative = inhibition in test [14] (at 57.5 µM (top of the series)) was 6.55% (inactive). Moreover, the results for the max response in [14] (setting [20]) and in test [14] (setting [21]) were 10% and 19.3%, respectively.
Take `O=C(O)CCCCC(=O)O`: the Potency result in test [12], in test [1], in test [13], in test [2], in test [3] and in test [4] was “inactive” throughout. Also, the Potency entry in test [5], in test [6], in [7], in [8], in test [9] and in test [10] was “inactive” in each case. The Potency result in test [11] was “inactive”.
With `CCCCCCc1ccc(O)cc1O`, the Potency entry in test [12], in [1], in test [13], in test [2], in test [3] and in test [4] was “inactive” throughout. Also, the Potency entry in [5], in [6], in [7], in test [8], in test [9] and in [10] was “inactive” throughout. In addition, in test [11], the Potency entry was “inactive”.
For the compound `CN1CCC[C@@H]1c1cccnc1`, the call in [15] and in [16] was inactive.
Regarding `COc1cc(-c2ccc(=O)[nH]n2)ccc1OC(F)F`, the result in test [15], in [16], in [18] and in [19] was inactive. Further, the Potency entry in test [17] is “inactive”.
As for `CN1[C@@H]2CC[C@H]1CC(OC(=O)c1c[nH]c3ccccc13)C2` (some centres not stated), the call in [15] and in [16] was inactive.
With `CC/C(=C(/CC)c1ccc(O)cc1)c1ccc(O)cc1`, the Potency entry in test [12], in [1], in test [13], in test [4], in test [5] and in test [6] was “inactive” in each case. Also, the Potency result in test [7], in test [8], in test [9], in [10] and in [11] was “inactive” throughout. Moreover, the activity change, negative = inhibition in test [14] (at 57.5 µM (top of the series)) is 9.04% (inactive). Further, the max response in test [14] (setting [20]) worked out at 9.58%; in test [14] (setting [21]), 18.5%.
For the compound `C[C@]12CC[C@@H]3c4ccc(O)cc4CC[C@H]3[C@@H]1CC[C@@H]2O`, the Potency entry in test [12], in test [1], in test [13], in test [2], in test [3] and in test [4] was “inactive” in each case. Further, the Potency result in test [5], in test [7], in test [8], in [9], in test [10] and in test [11] was “inactive” throughout. In addition, the Potency entry in [17] is “inactive”. Besides, the outcome in test [15], in [16], in test [18] and in test [19] was inactive.
Turning to `CN=C(NC#N)Nc1ccc(C2=NNC(=O)CC2C)cc1` (configuration not stated), in test [14] (at 57.5 µM (top of the series)), the activity change, negative = inhibition is 2.25% (inactive). The max response in [14] (setting [20]) is 14.7%; in test [14] (setting [21]), 17.1%. The Potency result in test [17] was “inactive”. Further, the compound was classed as inactive in [18] and in [19].
For `C[N+]1(CCCCC[N+]2(C)CCCC2)CCCC1`, the compound was called inactive in test [15], in test [16] and in [18]. Besides, the activity change, negative = inhibition in test [14] (at 25.7 µM (top of the series)) was -1.41% (inactive); in test [14] (at 57.5 µM (top of the series)), 3.44% (inactive) and 1.51% (inactive). Also, the max response in test [14] (setting [20]) was -13.3% and 5.22% and -4.18%; in [14] (setting [21]) it was -15.5% and 11.1% and -3.95%. Also, the Potency result in test [17] is “inactive”.
Consider `Cc1c2oc3c(C)ccc(C(=O)N[C@@H]4C(=O)N[C@H](C(C)C)C(=O)N5CCC[C@H]5C(=O)N(C)CC(=O)N(C)[C@@H](C(C)C)C(=O)O[C@@H]4C)c3nc-2c(C(=O)N[C@@H]2C(=O)N[C@H](C(C)C)C(=O)N3CCC[C@H]3C(=O)N(C)CC(=O)N(C)[C@@H](C(C)C)C(=O)O[C@@H]2C)c(N)c1=O` (I: T[dV]P[Sar][NMeV] / II: T[dV]P[Sar][NMeV]; ester I:1-I:C, II:1-II:C; linker I:N-II:N via Actinocin(9to1)), for which the Potency in [7] is 6.3 nM (active); in test [8], 12.6 nM (active); in test [9] it was 4 nM (active); in [11] it was 7.9 nM (active).

Values taken from PubChem BioAssay (NCATS).
